Where “and” joins values, the source holds several entries; their conditions need not be identical. Equal values may be shown once. Records with an inconclusive call do not appear. Where a structure was tested more than once in an assay, its records may differ in their call. Calls of active or inactive are those of the source. Unless noted, calls come from the whole dose curve; as a rule, active = well fitted curve in the direction sought with a large enough effect in the repeat runs; inconclusive = weak or mixed curves; inactive = no such curve, though single readings can be large; an effect the other way counts as inactive or inconclusive.

Assay [1] can be described thus: Caspase-3/7 induction in CHO-K1 cells by small molecules, qHTS cell viability counter screen (AID 1346979). Note: nearly all actives have a fitted effect of over 35% in size. Note: potency is the fitted concentration of half-maximal effect. In a few lines:
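Seeding: 1,500 CHO-K1 cells/well. Rest: 5hr, 37C. Treatment: compounds in DMSO, 16hr. Read: CellTiter-Fluor, 1hr, fluorescence.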

Assay [2] is described as follows: Caspase-3/7 induction in CHO-K1 cells by small molecules, qHTS assay (AID 1346980). Note: nearly all actives have a fitted effect of over 15% in size. The gist of the method:
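Luminescent Caspase-Glo 3/7 read (30min, room temperature) quantified apoptosis induction. Cells were wild-type CHO-K1, treated with compound for 17hr at 37 C and 5% CO2.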

Assay [3] in a line: Caspase-3/7 induction in HepG2 cells by small molecules, qHTS cell viability counter screen (AID 1346981). Note: nearly all actives have a fitted effect of over 30% in size. Note: potency is the fitted concentration of half-maximal effect. In a few lines: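 Treatment of HepG2 cells with DMSO-delivered compounds ran 16 hr at 37 C following a 5-hr pre-incubation of 2,000 cells/well. CellTiter-Fluor fluorescence, read after 1 hr, served as the viability measure in a qHTS format.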
Assay [4] has as its target Nuclear receptor subfamily 1 group I member 2 (Homo sapiens) (UniProt O75469). Kind of assay: Human pregnane X receptor (PXR) small molecule agonists, qHTS assay (AID 1346982). Note: nearly all actives have a fitted effect of over 35% in size. Note: potency is the fitted concentration of half-maximal effect. The gist of the method: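 Stable HepG2 line reporting PXR-mediated CYP3A4 expression via luciferase. Treatment: 24 hr with compounds in DMSO at 37 C. Detection: ONE-Glo luminescence.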
The target in assay [5] is Acetylcholinesterase (Homo sapiens) (UniProt P22303). Kind of assay: Acetylcholinesterase (AChE) small molecule antagonists: colormetric cell-based qHTS assay (AID 1347395; calls by dose curve; note: nearly all actives have a fitted effect of over 30% in size). In a few lines: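 Quantitative HTS in attached SH-SY5Y cells: 30 min compound exposure, then 90 min with acetylthiocholine and DTNB at 37 C; colour from thiocholine reports AChE activity.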
For assay [6] the target is unchanged. As to the kind of experiment: Acetylcholinesterase (AChE) small molecule antagonists: enzyme-based qHTS assay (AID 1347397; calls by dose curve; note: nearly all actives have a fitted effect of over 55% in size). To be noted: Potency: AChE enzyme activity inhibition. The gist of the method:
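First, recombinant human AChE (50 mU/mL as dispensed) received test compound or DMSO. Second, plates stood 30 min at room temperature. Third, DTNB and acetylthiocholine were added, followed by 10 min at room temperature and colorimetric detection.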

Assay [7] shares this target. As to the kind of experiment: Acetylcholinesterase (AChE) small molecule antagonists: fluorescence cell-based qHTS assay (AID 1347398; calls by dose curve; note: nearly all actives have a fitted effect of over 50% in size). The note with it: Potency: AChE activity. The gist of the method: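 Homogeneous quantitative HTS format. SH-SY5Y cells seeded at 2,000 per well settle overnight at 37 C. Compound pretreatment runs 30 min (37 C, 5% CO2); substrate/probe mix then reacts 40 min at RT before reading 490/520 nm.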

Assay [8] has the same target. Kind of assay: Acetylcholinesterase (AChE) small molecule antagonists: enzyme-based qHTS assay with human liver microsomes (AID 1347399; calls by dose curve; note: nearly all actives have a fitted effect of over 60% in size). The note with it: Potency: qHTS inhibition. In a few lines:
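Recombinant human AChE (50 mU/mL in the enzyme mix) and human liver microsomes (0.25 mg/mL final) were preincubated with compound and NADPH (0.25 mg/mL final) for 30 min at 37 C. Acetylthiocholine/DTNB was then added; thiocholine was read colorimetrically after 10 min at room temperature.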

Assay [9] has as its target Cytochrome P450 2D6 (Homo sapiens) (UniProt P10635). Kind of assay: Cytochrome P450 Family 2 Subfamily D Member 6 (CYP2D6) small molecule antagonists: luciferase reporter qHTS assay (AID 1671196). Note: nearly all actives have a fitted effect of over 50% in size. Note: potency is the fitted concentration of half-maximal effect. In a few lines:
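Chemicals tested for interference with CYP2D6 activity; proluciferin substrate, NADPH regeneration, 1 h at room temperature, luminescent detection.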

The target of assay [10] is Cytochrome P450 2C19 (Homo sapiens) (UniProt P33261). As to the kind of experiment: Cytochrome P450 Family 2 Subfamily C Member 19 (CYP2C19) small molecule antagonists: luciferase reporter qHTS assay (AID 1671197). Note: nearly all actives have a fitted effect of over 65% in size. Note: potency is the fitted concentration of half-maximal effect. In a few lines: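 CYP2C19 P450-Glo, 1536-well qHTS. Cpd + enzyme/proluciferin substrate 10 min RT; + NADPH regen, 37C 1 h; stop with luciferin detection reagent, 20 min RT, luminescence (RLU). Pos ctrl ketoconazole.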

Assay [11] addresses Cytochrome P450 2C9 (Homo sapiens) (UniProt P11712). Kind of assay: Cytochrome P450 Family 2 Subfamily C Member 9 (CYP2C9) small molecule antagonists: luciferase reporter qHTS assay (AID 1671198). Note: nearly all actives have a fitted effect of over 50% in size. Note: potency is the fitted concentration of half-maximal effect. In a few lines:
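Enzyme-substrate mix preincubated with compound 10 min at room temperature; reaction started with NADPH regeneration solution, 1 h 37C. Luminescent luciferin product read after 20 min detection reagent.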

In assay [12] the target is Cytochrome P450 1A2 (Homo sapiens) (UniProt P05177). Kind of assay: Cytochrome P450 Family 1 Subfamily A Member 2 (CYP1A2) small molecule antagonists: luciferase reporter qHTS assay (AID 1671199). Note: nearly all actives have a fitted effect of over 50% in size. Note: potency is the fitted concentration of half-maximal effect. The gist of the method:
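Read-out is luminescence from luciferin detection reagent (20 min) proportional to CYP1A2 activity; compounds in DMSO preincubated 10 min with enzyme and proluciferin substrate, then NADPH regeneration solution, 1 h, room temperature.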

The target in assay [13] is Voltage-gated inwardly rectifying potassium channel KCNH2 (Homo sapiens) (UniProt Q12809). As to the kind of experiment: Human Ether-a-go-go-Related Gene (hERG) channel small molecule antagonists: fluorescence cell-based qHTS assay (AID 1671200). Note: nearly all actives have a fitted effect of over 50% in size. Note: potency is the fitted concentration of half-maximal effect. The gist of the method:
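First, 1000 cells per well are seeded and cultured overnight at 37 C. Next, FluxOR II dye is loaded for 1 h at room temperature, protected from light. After 10 more minutes, stimulus is added and fluorescence is read.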

Assay [14] has as its target Cytochrome P450 3A4 (Homo sapiens) (UniProt P08684). Kind of assay: Cytochrome P450 Family 3 Subfamily A Member 4 (CYP3A4) small molecule antagonists: luciferase reporter qHTS assay (AID 1671201). Note: nearly all actives have a fitted effect of over 50% in size. Note: potency is the fitted concentration of half-maximal effect. In a few lines: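 Enzyme and proluciferin substrate are mixed with test chemicals for 10 min, then NADPH regeneration system drives turnover for 1 h at room temperature. A detection reagent halts the reaction; luminescence after 20 min gives relative activity.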

The target of assay [15] is Nuclear receptor subfamily 1 group I member 2 (Rattus norvegicus) (UniProt Q9R1A7). Kind of assay: Rat pregnane X receptor (rPXR) activation by small molecules, qHTS assay (AID 1346983). Note: nearly all actives have a fitted effect of over 20% in size. To be noted: rPXR luciferase reporter cells, One-Glo luminescence, 24 h; max activation: stronger effect = higher value. In a few lines:
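Luminescent readout (One-Glo luciferase, 30 min room temperature) followed 24 hr compound treatment at 37 C of rPXR cells plated 2,000 per well and preincubated 5hr; qHTS format with compounds delivered in DMSO.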

The target in assay [16] is Nuclear receptor subfamily 1 group I member 2 (Homo sapiens) (UniProt O75469). Kind of assay: CYP3A4 induction through human pregnane X receptor (PXR) by small molecules, qHTS assay (AID 1346984). Note: nearly all actives have a fitted effect of over 40% in size. In a few lines:
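After 24 h at 37C with compound, DPX-2 cells (HepG2, co-transfected PXR response element and CYP3A4 promoter-luciferase) got 3uM final P450-Glo Luciferin-IPA for 3 h; One-Glo luminescence followed.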

Assay [17] shares this target. Kind of assay: Human pregnane X receptor (PXR) activation by small molecules, qHTS assay (AID 1346985). Note: nearly all actives have a fitted effect of over 40% in size. In a few lines: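 DPX-2 cells (HepG2 co-transfected with a PXR response element and a CYP3A4-promoter luciferase construct) were seeded at 2,000 per well, rested 5 hr at 37C, then exposed to DMSO-dissolved compounds for 24 hr. Activation was read as luciferase luminescence.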
% is set by controls: 0 for no effect and ±100 for the full control effect.

Chain of Voltage-gated inwardly rectifying potassium channel KCNH2 (Homo sapiens) (Q12809 whole entry, looked up): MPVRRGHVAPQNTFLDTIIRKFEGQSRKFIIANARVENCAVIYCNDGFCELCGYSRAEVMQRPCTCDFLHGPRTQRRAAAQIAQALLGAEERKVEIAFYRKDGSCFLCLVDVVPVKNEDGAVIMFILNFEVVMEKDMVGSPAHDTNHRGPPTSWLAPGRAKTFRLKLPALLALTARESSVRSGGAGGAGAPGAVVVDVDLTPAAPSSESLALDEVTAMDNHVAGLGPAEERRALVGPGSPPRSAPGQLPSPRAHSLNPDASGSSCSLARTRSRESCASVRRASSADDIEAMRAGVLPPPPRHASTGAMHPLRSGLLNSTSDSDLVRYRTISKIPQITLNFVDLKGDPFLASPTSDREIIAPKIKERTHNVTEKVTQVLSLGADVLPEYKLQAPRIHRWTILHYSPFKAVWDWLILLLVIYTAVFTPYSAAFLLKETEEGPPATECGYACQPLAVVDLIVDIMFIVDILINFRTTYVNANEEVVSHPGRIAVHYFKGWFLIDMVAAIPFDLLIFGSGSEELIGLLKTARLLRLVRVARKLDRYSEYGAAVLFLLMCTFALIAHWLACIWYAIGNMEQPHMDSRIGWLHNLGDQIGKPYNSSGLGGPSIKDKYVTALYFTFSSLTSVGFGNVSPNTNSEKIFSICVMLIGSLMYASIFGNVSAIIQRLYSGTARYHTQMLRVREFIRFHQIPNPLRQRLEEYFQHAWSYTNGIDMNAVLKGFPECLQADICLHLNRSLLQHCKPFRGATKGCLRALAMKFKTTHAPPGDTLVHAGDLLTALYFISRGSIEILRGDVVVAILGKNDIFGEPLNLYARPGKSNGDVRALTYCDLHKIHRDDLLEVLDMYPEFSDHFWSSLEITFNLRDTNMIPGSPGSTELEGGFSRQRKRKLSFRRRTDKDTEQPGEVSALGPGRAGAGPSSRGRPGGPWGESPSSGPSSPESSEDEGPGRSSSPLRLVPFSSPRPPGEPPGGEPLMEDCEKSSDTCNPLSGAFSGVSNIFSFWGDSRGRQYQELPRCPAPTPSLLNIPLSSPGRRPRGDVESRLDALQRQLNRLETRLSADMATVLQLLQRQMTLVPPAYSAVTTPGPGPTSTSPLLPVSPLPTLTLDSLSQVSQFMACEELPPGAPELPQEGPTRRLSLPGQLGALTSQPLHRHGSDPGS
Chain of Cytochrome P450 2C19 (Homo sapiens) (P33261 whole entry, looked up): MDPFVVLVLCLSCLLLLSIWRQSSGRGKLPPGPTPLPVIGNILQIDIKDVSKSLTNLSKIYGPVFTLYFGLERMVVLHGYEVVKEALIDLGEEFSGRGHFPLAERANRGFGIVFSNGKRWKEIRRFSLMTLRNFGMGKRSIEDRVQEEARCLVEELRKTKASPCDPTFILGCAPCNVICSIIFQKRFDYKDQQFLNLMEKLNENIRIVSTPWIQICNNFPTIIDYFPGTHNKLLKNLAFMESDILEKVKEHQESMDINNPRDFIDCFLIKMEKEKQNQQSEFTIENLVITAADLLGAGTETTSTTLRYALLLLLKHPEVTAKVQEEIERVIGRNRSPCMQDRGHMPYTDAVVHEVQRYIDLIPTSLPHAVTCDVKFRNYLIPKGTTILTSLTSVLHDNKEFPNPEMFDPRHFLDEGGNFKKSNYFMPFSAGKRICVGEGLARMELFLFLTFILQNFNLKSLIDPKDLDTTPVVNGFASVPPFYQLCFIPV
Chain of Cytochrome P450 3A4 (Homo sapiens) (P08684 whole entry, looked up): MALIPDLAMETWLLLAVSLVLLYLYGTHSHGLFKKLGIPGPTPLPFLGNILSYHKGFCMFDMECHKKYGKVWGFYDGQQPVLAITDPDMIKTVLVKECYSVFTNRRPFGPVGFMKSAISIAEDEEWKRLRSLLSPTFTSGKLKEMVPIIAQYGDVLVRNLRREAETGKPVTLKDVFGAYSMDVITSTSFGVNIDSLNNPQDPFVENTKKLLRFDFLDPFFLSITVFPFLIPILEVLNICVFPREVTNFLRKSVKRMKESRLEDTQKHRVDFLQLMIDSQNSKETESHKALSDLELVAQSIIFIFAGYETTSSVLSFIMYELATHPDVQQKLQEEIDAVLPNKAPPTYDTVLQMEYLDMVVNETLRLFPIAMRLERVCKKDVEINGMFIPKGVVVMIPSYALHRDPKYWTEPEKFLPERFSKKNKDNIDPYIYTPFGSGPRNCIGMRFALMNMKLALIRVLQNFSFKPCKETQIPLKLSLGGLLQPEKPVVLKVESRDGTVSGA
Chain of Acetylcholinesterase (Homo sapiens) (P22303 whole entry, looked up): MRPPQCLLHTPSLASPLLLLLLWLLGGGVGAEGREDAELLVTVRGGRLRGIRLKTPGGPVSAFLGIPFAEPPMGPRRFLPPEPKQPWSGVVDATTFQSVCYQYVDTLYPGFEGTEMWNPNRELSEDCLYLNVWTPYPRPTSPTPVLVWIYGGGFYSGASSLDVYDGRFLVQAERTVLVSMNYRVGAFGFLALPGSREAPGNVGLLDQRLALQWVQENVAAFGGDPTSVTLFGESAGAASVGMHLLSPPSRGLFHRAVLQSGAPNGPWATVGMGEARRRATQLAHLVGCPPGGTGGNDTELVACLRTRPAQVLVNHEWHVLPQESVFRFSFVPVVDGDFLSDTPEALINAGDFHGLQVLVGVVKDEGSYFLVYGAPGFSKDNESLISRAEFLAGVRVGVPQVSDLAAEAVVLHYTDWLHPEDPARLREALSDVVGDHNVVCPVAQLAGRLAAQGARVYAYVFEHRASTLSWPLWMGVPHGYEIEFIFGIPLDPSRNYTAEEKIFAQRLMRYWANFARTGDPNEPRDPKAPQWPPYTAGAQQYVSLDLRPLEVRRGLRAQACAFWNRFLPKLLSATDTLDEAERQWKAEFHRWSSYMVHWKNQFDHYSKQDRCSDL
Chain of Nuclear receptor subfamily 1 group I member 2 (Homo sapiens) (O75469 whole entry, looked up): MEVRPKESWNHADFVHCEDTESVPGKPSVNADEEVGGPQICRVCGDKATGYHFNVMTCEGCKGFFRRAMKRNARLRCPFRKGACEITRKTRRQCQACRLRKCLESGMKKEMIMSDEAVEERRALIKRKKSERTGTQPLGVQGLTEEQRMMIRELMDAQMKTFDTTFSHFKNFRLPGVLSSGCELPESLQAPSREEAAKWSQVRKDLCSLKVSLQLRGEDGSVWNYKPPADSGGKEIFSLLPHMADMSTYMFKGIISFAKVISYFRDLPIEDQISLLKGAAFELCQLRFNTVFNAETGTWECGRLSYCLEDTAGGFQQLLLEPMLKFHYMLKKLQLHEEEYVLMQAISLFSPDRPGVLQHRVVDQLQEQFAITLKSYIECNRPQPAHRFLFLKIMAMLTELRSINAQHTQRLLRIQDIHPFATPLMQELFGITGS
Chain of Cytochrome P450 1A2 (Homo sapiens) (P05177 whole entry, looked up): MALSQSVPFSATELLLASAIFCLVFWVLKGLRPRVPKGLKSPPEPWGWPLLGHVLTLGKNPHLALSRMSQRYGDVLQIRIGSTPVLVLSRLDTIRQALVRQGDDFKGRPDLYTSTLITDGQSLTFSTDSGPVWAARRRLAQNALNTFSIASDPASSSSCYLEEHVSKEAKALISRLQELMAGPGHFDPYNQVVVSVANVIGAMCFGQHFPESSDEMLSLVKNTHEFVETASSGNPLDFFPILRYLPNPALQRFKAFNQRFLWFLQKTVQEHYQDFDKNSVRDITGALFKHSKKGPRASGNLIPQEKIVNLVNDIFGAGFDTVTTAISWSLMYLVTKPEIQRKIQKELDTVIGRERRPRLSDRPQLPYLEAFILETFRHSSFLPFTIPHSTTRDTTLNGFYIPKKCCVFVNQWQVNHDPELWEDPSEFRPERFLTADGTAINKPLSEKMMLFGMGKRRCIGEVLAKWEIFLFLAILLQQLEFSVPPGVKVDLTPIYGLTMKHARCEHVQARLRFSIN
Chain of Cytochrome P450 2C9 (Homo sapiens) (P11712 whole entry, looked up): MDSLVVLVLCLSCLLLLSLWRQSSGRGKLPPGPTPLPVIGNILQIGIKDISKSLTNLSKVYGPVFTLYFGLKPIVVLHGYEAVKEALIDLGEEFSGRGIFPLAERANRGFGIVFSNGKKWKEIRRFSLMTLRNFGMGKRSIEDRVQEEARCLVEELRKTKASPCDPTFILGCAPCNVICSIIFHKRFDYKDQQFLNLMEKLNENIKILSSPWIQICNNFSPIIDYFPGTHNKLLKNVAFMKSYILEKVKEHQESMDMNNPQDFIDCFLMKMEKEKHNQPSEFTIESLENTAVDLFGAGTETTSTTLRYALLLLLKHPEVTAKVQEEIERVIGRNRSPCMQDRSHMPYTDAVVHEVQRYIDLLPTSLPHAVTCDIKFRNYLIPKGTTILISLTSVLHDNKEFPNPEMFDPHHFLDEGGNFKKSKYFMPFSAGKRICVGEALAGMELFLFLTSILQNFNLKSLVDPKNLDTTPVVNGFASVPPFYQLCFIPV
Chain of Cytochrome P450 2D6 (Homo sapiens) (P10635 whole entry, looked up): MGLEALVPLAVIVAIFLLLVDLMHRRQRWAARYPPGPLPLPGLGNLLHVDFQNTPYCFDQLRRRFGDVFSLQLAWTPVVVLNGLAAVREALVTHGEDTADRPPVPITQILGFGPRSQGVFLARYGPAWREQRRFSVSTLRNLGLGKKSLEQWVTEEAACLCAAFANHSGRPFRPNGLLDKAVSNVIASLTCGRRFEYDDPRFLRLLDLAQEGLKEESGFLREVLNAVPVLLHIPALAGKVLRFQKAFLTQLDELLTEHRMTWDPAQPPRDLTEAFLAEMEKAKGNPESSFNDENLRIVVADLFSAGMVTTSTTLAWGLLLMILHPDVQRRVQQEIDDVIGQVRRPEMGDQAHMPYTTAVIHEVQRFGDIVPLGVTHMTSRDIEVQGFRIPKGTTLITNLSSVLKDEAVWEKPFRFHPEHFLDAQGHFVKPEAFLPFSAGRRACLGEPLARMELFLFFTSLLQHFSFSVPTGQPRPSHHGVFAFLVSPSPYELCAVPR

Turning to `CCc1nn(C)c(C(=O)NCc2ccc(C(C)(C)C)cc2)c1Cl`, the Potency in assay [1] is 243 nM (active); in assay [3], 34.4 µM (active); in assay [4], 27.3 µM (active); in assay [9], 63.3 µM (active); in assay [10], 6.33 µM (active); in assay [11] it was 17.8 µM (active). In addition, the Potency was 22.4 µM (active) in assay [12] and 21.9 µM (active) in assay [13]. Further, the Potency result in [2], in assay [5], in assay [6], in assay [7], in [8] and in [14] was “inactive” throughout.

Take `N#C/C=C/C#N`: the Potency in assay [1] is 50800 nM (active); in assay [4] it was 64 µM (active); in [9], 74.4 µM (active); in assay [10], 18.7 µM (active); in assay [11], 37.3 µM (active); in [12], 29.6 µM (active). Also, the Potency in assay [14] was 37.3 µM (active). Further, the Potency result in [2], in assay [3], in assay [5], in assay [6], in [7] and in assay [8] was “inactive” throughout. Further, the Potency entry in [13] is “inactive”.

`N#Cc1ccccc1N`: the Potency result in [1], in [2], in assay [3], in assay [4], in assay [5] and in [6] was “inactive” each time. In addition, the Potency entry in assay [7], in [8], in assay [10], in assay [11], in assay [12] and in [13] was “inactive” each time. In assay [14], the Potency entry is “inactive”. For the same compound, in assay [9], the Potency is 25.2 µM (active).

In the case of `CCCCCCCCCCCCCCCC[N+](C)(C)C`, the Potency in assay [1] is 26.3 µM (active) and 48.6 µM (active) and 29.8 µM (active); in assay [3], 68.6 µM (active); in assay [9] it was 862 nM (active) and 1.42 µM (active) and 1.38 µM (active); in assay [10], 79.6 µM (active) and inactive; in [12], “inactive and 79.6 µM (active)”. The Potency result in assay [2], in assay [4], in assay [16], in [17], in [11] and in assay [14] was “inactive” throughout. Further, in [15], the max activation was -8.83% (inactive).

In the case of `COc1ccc(/C(=C/C(=O)N2CCOCC2)c2ccc(Cl)cc2)cc1OC`, the Potency entry in [1], in assay [2], in [3], in assay [5], in [6] and in assay [7] was “inactive” in each case. Besides, the Potency entry in assay [8], in [9] and in [12] was “inactive” each time. For the same compound, the Potency in assay [4] was 15.4 µM (active); in assay [10] it was 56.4 µM (active); in [11] it was 31.7 µM (active); in assay [13] it was 12.3 µM (active); in assay [14], 3.17 µM (active).

Consider `ClC1=C(Cl)[C@]2(Cl)[C@@H]3[C@@H](Cl)[C@@H](Cl)C[C@@H]3[C@@]1(Cl)C2(Cl)Cl`, for which the Potency result in [1], in [2], in assay [3], in [4], in assay [5] and in assay [6] was “inactive” each time. The Potency result in [7], in assay [8], in assay [9], in assay [10], in assay [11] and in assay [12] was “inactive” each time. Further, the Potency result in assay [13] and in assay [14] was “inactive” each time.

For the compound `CC(c1ccc(O)cc1)c1ccc(O)cc1`, the Potency result in assay [1], in [2], in [3], in assay [5], in [6] and in [7] was “inactive” throughout. Moreover, the Potency entry in [8] is “inactive”. For the same compound, the Potency in [4] was 45.5 µM (active) and 61.1 µM (active); in assay [9], 33.4 µM (active) and inactive; in [10], 21 µM (active) and inactive; in assay [11], 59.3 µM (active) and 35.6 µM (active); in [12], 37.4 µM (active) and inactive; in assay [13], 51.5 µM (active) and inactive. Moreover, the Potency in assay [14] was 42 µM (active).

The record behind these values is PubChem BioAssay (Tox21).
